# The campaign covered roughly 5,700 compounds. About 85 (1%) were called active. No stated cut-off is given here; in the data, active means p53-positive nuclei above about 36% (passing the limit was not always enough); inactive means the rest. Shown is part of a subset that was picked to be rich in actives.
# Tests used:
# [1] = p53 stabilisation in HPV-positive human cells, imaging, p53-positive nuclei imaging, 24 h, 48 h (AID 1508601); details: 24/48 h
# [2] = biological target: Cellular tumor antigen p53 (Homo sapiens) (UniProt P04637); assay: as above; details: 24/48 h, stronger effect = higher value
# Cellular tumor antigen p53 (Homo sapiens), sequence (P04637 whole entry, looked up): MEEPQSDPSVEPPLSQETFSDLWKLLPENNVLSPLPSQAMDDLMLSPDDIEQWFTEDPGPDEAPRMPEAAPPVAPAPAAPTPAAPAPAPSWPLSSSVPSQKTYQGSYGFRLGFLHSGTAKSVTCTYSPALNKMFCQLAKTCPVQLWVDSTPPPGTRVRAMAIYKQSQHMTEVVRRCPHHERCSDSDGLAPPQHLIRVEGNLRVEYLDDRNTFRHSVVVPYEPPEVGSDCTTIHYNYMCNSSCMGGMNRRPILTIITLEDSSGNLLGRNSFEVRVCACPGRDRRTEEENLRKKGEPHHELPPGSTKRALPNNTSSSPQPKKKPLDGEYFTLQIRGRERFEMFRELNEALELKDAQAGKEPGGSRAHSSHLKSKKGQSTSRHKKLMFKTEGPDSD
smiles,measurement,setting,value
CC=C(C)C(=O)NC(c1ccccc1)C(O)C(=O)OC1C[C@@]2(O)C(OC(=O)c3ccccc3)[C@@H]3[C@]4(OC(C)=O)COC4CC(O)[C@@]3(C)C(=O)C(OC(C)=O)C(=C1C)C2(C)C (some centres undefined),"nuclei count, normalised","[1]; measured here: cell number at 24 h, Library stock concentration: 3.33 mM",33.5%
same,"nuclei count, normalised","[1]; measured here: cell number at 48 h, Library stock concentration: 3.33 mM",28.1%
same,"p53-positive nuclei, normalised",[2]; Library stock concentration: 3.33 mM,1.63% (inactive)
same,"p53-positive nuclei, normalised","[2]; measured here: p53 positive nuclei at 24 h, Library stock concentration: 3.33 mM",-0.0935%
OC1CN2CCC(O)[C@H]2C(O)C1O (some centres undefined),"nuclei count, normalised","[1]; measured here: cell number at 24 h, Library stock concentration: 500 nM",98.9%
same,"nuclei count, normalised","[1]; measured here: cell number at 24 h, Library stock concentration: 1.5 uM",116%
same,"nuclei count, normalised","[1]; measured here: cell number at 24 h, Library stock concentration: 4.6 uM",110%
same,"nuclei count, normalised","[1]; measured here: cell number at 24 h, Library stock concentration: 13.7 uM",107%
same,"nuclei count, normalised","[1]; measured here: cell number at 24 h, Library stock concentration: 41 uM",109%
same,"nuclei count, normalised","[1]; measured here: cell number at 24 h, Library stock concentration: 123 uM",108%
same,"nuclei count, normalised","[1]; measured here: cell number at 24 h, Library stock concentration: 370 uM",107%
same,"nuclei count, normalised","[1]; measured here: cell number at 24 h, Library stock concentration: 1.111 mM",107%
same,"nuclei count, normalised","[1]; measured here: cell number at 24 h, Library stock concentration: 3.333 mM",105%
same,"nuclei count, normalised","[1]; measured here: cell number at 24 h, Library stock concentration: 10 mM",105%
same,"nuclei count, normalised","[1]; measured here: cell number at 48 h, Library stock concentration: 500 nM",102%
same,"nuclei count, normalised","[1]; measured here: cell number at 48 h, Library stock concentration: 1.5 uM",111%
same,"nuclei count, normalised","[1]; measured here: cell number at 48 h, Library stock concentration: 4.6 uM",108%
same,"nuclei count, normalised","[1]; measured here: cell number at 48 h, Library stock concentration: 13.7 uM",105%
same,"nuclei count, normalised","[1]; measured here: cell number at 48 h, Library stock concentration: 41 uM",110%
same,"nuclei count, normalised","[1]; measured here: cell number at 48 h, Library stock concentration: 123 uM",108%
same,"nuclei count, normalised","[1]; measured here: cell number at 48 h, Library stock concentration: 370 uM",106%
same,"nuclei count, normalised","[1]; measured here: cell number at 48 h, Library stock concentration: 1.111 mM",102%
same,"nuclei count, normalised","[1]; measured here: cell number at 48 h, Library stock concentration: 3.333 mM",106%
same,"nuclei count, normalised","[1]; measured here: cell number at 48 h, Library stock concentration: 10 mM",104%
same,"p53-positive nuclei, normalised",[2]; Library stock concentration: 500 nM,-0.0904% (inactive)
same,"p53-positive nuclei, normalised",[2]; Library stock concentration: 1.5 uM,0.192% (inactive)
same,"p53-positive nuclei, normalised",[2]; Library stock concentration: 4.6 uM,0.0933% (inactive)
same,"p53-positive nuclei, normalised",[2]; Library stock concentration: 13.7 uM,-0.133% (inactive)
same,"p53-positive nuclei, normalised",[2]; Library stock concentration: 41 uM,-0.107% (inactive)
same,"p53-positive nuclei, normalised",[2]; Library stock concentration: 123 uM,0.0873% (inactive)
same,"p53-positive nuclei, normalised",[2]; Library stock concentration: 370 uM,0.261% (inactive)
same,"p53-positive nuclei, normalised",[2]; Library stock concentration: 1.111 mM,-0.0118% (inactive)
same,"p53-positive nuclei, normalised",[2]; Library stock concentration: 3.333 mM,0.175% (inactive)
same,"p53-positive nuclei, normalised",[2]; Library stock concentration: 10 mM,-0.135% (inactive)
same,"p53-positive nuclei, normalised","[2]; measured here: p53 positive nuclei at 24 h, Library stock concentration: 500 nM",-0.068%
same,"p53-positive nuclei, normalised","[2]; measured here: p53 positive nuclei at 24 h, Library stock concentration: 1.5 uM",0.213%
same,"p53-positive nuclei, normalised","[2]; measured here: p53 positive nuclei at 24 h, Library stock concentration: 4.6 uM",-0.135%
same,"p53-positive nuclei, normalised","[2]; measured here: p53 positive nuclei at 24 h, Library stock concentration: 13.7 uM",-0.189%
same,"p53-positive nuclei, normalised","[2]; measured here: p53 positive nuclei at 24 h, Library stock concentration: 41 uM",0.0835%
same,"p53-positive nuclei, normalised","[2]; measured here: p53 positive nuclei at 24 h, Library stock concentration: 123 uM",0.197%
same,"p53-positive nuclei, normalised","[2]; measured here: p53 positive nuclei at 24 h, Library stock concentration: 370 uM",0.0352%
same,"p53-positive nuclei, normalised","[2]; measured here: p53 positive nuclei at 24 h, Library stock concentration: 1.111 mM",-0.189%
same,"p53-positive nuclei, normalised","[2]; measured here: p53 positive nuclei at 24 h, Library stock concentration: 3.333 mM",-0.0741%
same,"p53-positive nuclei, normalised","[2]; measured here: p53 positive nuclei at 24 h, Library stock concentration: 10 mM",0.108%

# Source: PubChem BioAssay AID1508601 (ICCB-Longwood Screening Facility, Harvard Medical School, 2020)
